Assay results: the supplement of paper PMC8728848
Shown is part of a subset that was picked to be rich in the strongest signals.

Columns and labels:
Test in all cases: glycan array binding signal (z-score within array); higher = stronger binding
Settings in all cases: glycan notation: IUPAC condensed, linker removed; mutation: K176L
[1] = molecular target: Neu5Ac(a2-3)Gal(b1-3)GalNAc
Summary of the method: (§1)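 The Consortium for Functional Glycomics database supplied 3228 glycan arrays, of which those lacking an available protein sequence were dropped. The binding signal, a within-array Z-score, was averaged across arrays of the same protein sequence and across linkers. Negative scores can be read as non-binding.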

[2] = molecular target: Neu5Ac(a2-3)Gal(b1-3)GlcNAc(b1-3)Gal(b1-4)GlcNAc
Summary of the method: as §1

[3] = molecular target: Neu5Ac(a2-6)Gal(b1-4)GlcNAc(b1-2)Man(a1-3)[Gal(b1-4)GlcNAc(b1-2)Man(a1-6)]Man(b1-4)GlcNAc(b1-4)GlcNAc
Summary of the method: as §1

[4] = molecular target: Neu5Gc(a2-3)Gal(b1-3)[Fuc(a1-4)]GlcNAc
Summary of the method: as §1

B1: Gal 3 (Homo sapiens), P17931 (protein)
chain: MADNFSLHDALSGSGNPNPQGWPGAWGNQPAGAGGYPGASYPGAYPGQAPPGAYPGQAPPGAYHGAPGAYPGAPAPGVYPGPPSGPGAYPSSGQPSAPGAYPATGPYGAPAGPLIVPYNLPLPGGVVPRMLITILGTVKPNANILDFQRGNDVAFHFNPRFNENNRRVIVCNTLLDNNWGREERQSVFPFESGKPFKIQVLVEPDHFKVAVNDAHLLQYNHRVKKLNEISKLGISGDIDLTSASYTMI
glycan array binding signal (z-score) [1]: -0.269
glycan array binding signal (z-score) [2]: 0.372
glycan array binding signal (z-score) [3]: -0.267
glycan array binding signal (z-score) [4]: -0.272
